High-throughput results (PubChem BioAssay)
Insulin prom up: MIN6 insulin promoter up-regulation. MIN6 insulin promoter-GFP reporter, high-content imaging; stronger effect = higher value. z-score at 5 µM. 190,000 compounds, 0.3% hits. AID 1625;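 active means z-score above 3 at 5 µM with at least 500 cells counted in the well; inconclusive means wells under 500 cells, flagged as cytotoxic or low count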
INS promoter inh: TRM-6 insulin promoter activity inhibition | TRM-6 cells (human fetal islet line), insulin promoter-eGFP reporter, imaging; reporter expression induced with tamoxifen | inhibition, % at 2 µM | 130,000 compounds, 0.9% hits;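 active means inhibition above the mean plus 3 SD, with well images judged a real hit on visual review, cut at about 60% in these data, passing the limit was not always enough; inconclusive means inhibition over the cutoff but images rejected on review; inactive means inhibition not above the cutoff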
HMGR II inh: E. faecalis class II HMG-CoA reductase inhibition | purified E. faecalis HMGR, NADPH absorbance 340 nm kinetic | inhibition, % at 10 µM | 190,000 compounds, 0.41% hits;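 active means inhibition above a set limit, the median over all tested compounds plus 3 SD, cut at about 9.5% in these data; inconclusive means no clear call, values can overlap the other calls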;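 further: enzyme runs in reverse so mevalonate oxidation gives rising NADPH absorbance; 0% = complete reaction with DMSO and 100% = background rate lacking mevalonate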
HSV augment: HSV replication enhancement; HSV replication augmentation in cells, fold increase; maximum fold increase; 220,000 compounds, 0.005% hits; AID 1956; in the data active means maximum fold increase above about 1.5; inconclusive means no clear call, values can overlap the other calls; tested in PC3 cells
Numbers without * were called inactive; i = inactive; u = inconclusive; x = no result shown. Most compounds without a hit are left out; they make up all but 1.1% or so of the library.

SMILES | Insulin prom up | INS promoter inh | HMGR II inh | HSV augment
CCOc1cccc(CNCCSc2nnnn2C)c1 | -0.08 | x | -10 | i
NC(=O)CSc1nnc2ccc(-c3ccco3)nn12 | 0.12 | 68* | -4 | i
CCC(C)NC(=O)c1ccccc1NC(=O)COc1ccc(OC)cc1 (centres undefined) | x | 79* | -1 | x
COc1cc(OC)c(N(C)S(=O)(=O)c2cccc(C(=O)OCC(=O)NCc3ccco3)c2)cc1Cl | 0.23 | x | -1 | i
COc1ccc(/C=C2\SC(=S)N(CC(=O)OCC(=O)Nc3cc(Cl)cc(Cl)c3)C2=O)cc1 | 0.2 | x | x | i
O=C(NCc1ccccn1)C(=O)NCc1ccccn1 | 0.06 | 80* | -1 | i
COc1ccc(OC)c2[nH]c(=O)c(CCNC(=O)c3ccc(S(=O)(=O)N(C)C)cc3)cc12 | -0.11 | 91* | -3 | x
Fc1cccc(NC(=S)NCCN2CCOCC2)c1 | 0.11 | -21 | 0 | i
COCCn1c(=NC(=O)c2cc(-c3cccs3)nc3ccccc23)sc2cc(S(N)(=O)=O)ccc21 | -2.1 | -32 | -9 | i
NNC(=O)COc1ccc(C(F)(F)F)cc1 | 0.15 | x | -1 | i
CCCCNc1cc(Cl)nc(N)n1 | 0.14 | x | x | i
Cc1c(C(=O)NCc2cccnc2)oc2c1C(=O)CC(C)(C)C2 | 0 | 79* | 0 | i
CSc1ccc(CN2CCN(Cc3ccccc3)C(CCO)C2)cc1 (centres undefined) | -0.66 | x | 11* | i
COc1cc(OC)cc(C(=O)NNC(=O)CCc2ccccc2)c1 | 0.54 | -40 | 4 | i
O=C(O)c1cnc2ccccc2n1 | 0.49 | 85* | 2 | i
Cc1cc(C)n2nc(CCCO)nc2n1 | -0.15 | x | -3 | i
COc1cc(C(=O)OCC(=O)c2c(N)n(C)c(=O)n(C)c2=O)ccc1OCCC(C)C | 0.81 | 25 | 0 | i
Cn1cccc1/C=C1\SC(=Nc2ccccc2)NC1=O | 0.1 | x | x | i
CCOc1ccc(C(=O)OCCN(CC)CC)cc1 | x | 80* | 0 | i
CCn1cc(C(=O)NCCN(C)CCc2ccccc2)c(=O)c2cc(S(=O)(=O)N(C)C)ccc21 | 3.9* | -11 | 0 | i
CCCn1nc(Oc2nc(N(C)C)nc(N(C)C)n2)ccc1=O | x | x | 0 | i
O=C(C1CCC1)N1CCc2cc(S(=O)(=O)NCc3ccco3)ccc21 | -1.8 | 82* | -8 | i
CC1(C)CC(NC(=O)CCC2CCCC2)CC(C)(C)N1 | -0.25 | 52 | 2 | i
Cc1cnc(C(=O)OCC(=O)NCc2ccc3c(c2)OCO3)cn1 | 0.92 | x | 4 | i
COc1cc(C(=O)Nc2cccc(-c3nc4cc(C)ccc4o3)c2)cc(OC)c1OC | -0.29 | 71* | 0 | i
SMILES | Insulin prom up | INS promoter inh | HMGR II inh | HSV augment
CS(=O)(=O)N1CCC(C(=O)Nc2ccccc2)CC1 | 0.52 | 3 | -6 | i
C=C(C)C1CC=C(C)/C(=N/NC(=O)c2ccc(NC(=O)CCC)cc2)C1 (centres undefined) | 0.45 | 83* | 1 | i
Cc1ccc2nc(SCCCCOc3ccccc3)[nH]c2c1 | -0.17 | -3 | -1 | i
CCc1nn(-c2ccccc2)c(N)c1C#N | -0.29 | 60* | -3 | i
Cc1cccc(N2CCC(N=CN(C)C)=N2)c1 | -0.85 | -14 | 1 | i
COc1cc([N+](=O)[O-])ccc1-c1ccc(/C=N/NC(N)=O)o1 | 3.3* | x | x | i
O=C(NCC1CCCO1)c1ccccn1 (centres undefined) | x | 75* | -1 | i
C/C(=N\NC(=O)c1ccn(C)n1)c1ccc(NC(=O)C2CCCC2)cc1 | 0.4 | 71* | -5 | i
CCNC(=O)c1oc2c(c1C)C(=O)CC(C)(C)C2 | x | 71 | -6 | i
O=[N+]([O-])c1ccc(CSc2nc3ccccc3o2)cc1 | 0.25 | x | 0 | i
Cc1nc2c(oc3ccccc32)c(=O)o1 | 4.2* | 0 | -3 | x
COc1ccccc1NC(=O)C1=C(C)NC(=O)NC1c1ccccc1[N+](=O)[O-] (centres undefined) | -0.13 | -67 | 11* | i
COc1ccc(NC(=O)CSc2nccn2C)cc1S(N)(=O)=O | 0.34 | -29 | 10* | i
CCc1nc2ccccc2c(NC(=O)CN2CC(C)CC(C)C2)c1C (centres undefined) | -0.26 | -107 | -1 | i
Cc1cc(Oc2ccccc2)nc(N)n1 | -0.44 | -124 | 1 | i
Cn1cnc(NCc2ccccc2)c1[N+](=O)[O-] | -0.13 | x | x | i
CC(C)CNS(=O)(=O)c1ccc(CCC(=O)N2CCC(C(N)=O)CC2)cc1 | 0.49 | x | -2 | i
CCCc1c(C)c2ccccc2[nH]c1=O | 1.2 | -10 | 2 | i
